Experimental data taken from PubChem BioAssay (NCATS).
Inconclusive results are not listed. A call without a number means that no potency is given here. Activity calls are given as the source filed them. Calls come from the whole dose curve; as a rule, active = well fitted inhibition curve with a large enough effect; inconclusive = small, poorly fitted or top-dose-only effect; inactive = flat fitted curve, though single readings scatter. Where a SMILES comes first, the peptide text is derived from it. Bridges are numbered along the chain shown (N, C = ends). [ ]: non-standard residue; d: D form. The star is where a group is joined. ξ: configuration not given here. d(aThr) = C[C@@H](O)[C@@H](N)C(=O)O; ξThr(3R) = C[C@@H](O)C(N)C(=O)O; X3 = CC[C@@H](C)CCCCC(=O)*; dDab = NCC[C@@H](N)C(=O)O

test system: not listed separately; assay: Drug repurposing screens with cells derived from glioblastoma tumor samples (AID 1345199); conditions: GBM patient neurospheres viability, ATP luminescence, 48 h; tumour line A; note: nearly all actives have a fitted effect of over 40% in size
Method in brief: (§1)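 Four patient lines of CD133+ GBM neurospheres were screened at several concentrations; hits were retested in those lines plus three slower-growing GBM lines, using 48-hour treatment and ATP-based viability.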
Potency is the fitted concentration of half-maximal effect.

Question: With `CNC(C)CCC=C(C)C` (stereo unspecified) as the compound, how does the Potency read?
Answer: Its Potency is 11.2 µM (active).

Question: Which Potency does the source give for `C=C1CC[C@H](O)CC1=C/C=C1\CCC[C@]2(C)[C@@H]([C@H](C)CC[C@@H](O)C(C)(C)O)CC[C@@H]12` here?
Answer: Its Potency is 8.91 µM (active).

Question: For `COc1ccccc1N1CCN(CCCC(=O)c2ccc(F)cc2)CC1`, which Potency is on record?
Answer: The Potency was 10 µM (active).

test system: astro; assay: as above; conditions: viability, ATP luminescence, 48 h; series mostly up to 45.9 µM
Method in brief: as §1

Question: With `CCN(CC)CCOc1ccc2nc(N(C)C)sc2c1` as the compound, how does the Potency read?
Answer: Its Potency is “inactive”.

Question: For `CN=C1C=CC(=C(c2ccc(N(C)C)cc2)c2ccc(N(C)C)cc2)C=C1`, which Potency is on record?
Answer: Its Potency is 11.2 µM (active).

Question: With `CN(C)CCC=C1c2ccccc2C(C)(C)c2ccccc21` as the compound, how does the Potency read?
Answer: Its Potency is 17.8 µM (active).

Question: For `C[N@+]12CCCC[C@@H]1CCC(=C(c1cccs1)c1cccs1)C2`, which Potency is on record?
Answer: The Potency was “inactive”.

Question: With `CCN(CC)C(=O)c1cccnc1` as the compound, how does the Potency read?
Answer: The Potency was “inactive”.

Question: With `CCOc1cc(-c2nccc3cc(OC)c(OC)cc23)cc(OCC)c1OCC` as the compound, how does the Potency read?
Answer: The Potency was “inactive”.

Question: With `CC1=CC(=C(c2ccc(N)cc2)c2ccc(N)cc2)C=CC1=N` as the compound, how does the Potency read?
Answer: Its Potency is 3.16 µM (active).

Question: Which Potency does the source give for `C=C1c2c(Cl)ccc(O)c2C(O)=C2C(=O)[C@]3(O)C(O)=C(C(N)=O)C(=O)[C@@H](N(C)C)[C@@H]3[C@@H](O)[C@H]12` here?
Answer: Its Potency is “inactive”.

Question: For `CNC(C)CCC=C(C)C` (stereo unspecified), which Potency is on record?
Answer: The Potency was “inactive”.

Question: For `CNC(=O)C[C@@H](N)C(=O)N[C@@H](C(=O)N[C@@H]1C(=O)N2[C@@H]1SC(C)(C)[C@@H]2C(=O)O)c1ccc(O)cc1`, which Potency is on record?
Answer: Its Potency is “inactive”.

Question: With `C=C1CC[C@H](O)CC1=C/C=C1\CCC[C@]2(C)[C@@H]([C@H](C)CCCC(C)(C)O)CC[C@@H]12` as the compound, how does the Potency read?
Answer: Its Potency is 20 µM (active).

Question: Which Potency does the source give for `CCC(=O)c1ccc2c(c1)N(CCCN1CCN(CCO)CC1)c1ccccc1S2` here?
Answer: The Potency was 17.8 µM (active).

Question: Which Potency does the source give for `CC(C)OC(=O)Nc1ccc2nc(-c3cscn3)[nH]c2c1` here?
Answer: Its Potency is 2.82 µM (active).

Question: For `COC(=O)CC[C@H](N)C(=O)O`, which Potency is on record?
Answer: The Potency was “inactive”.

Question: For `Cc1cc(-c2ccc(N=Nc3c(S(=O)(=O)O)cc4cc(S(=O)(=O)O)cc(N)c4c3O)c(C)c2)ccc1N=Nc1c(S(=O)(=O)O)cc2cc(S(=O)(=O)O)cc(N)c2c1O`, which Potency is on record?
Answer: Its Potency is 8.91 µM (active).

Question: For `O=C(NNCS(=O)(=O)O)c1ccncc1`, which Potency is on record?
Answer: The Potency was “inactive”.

Question: Which Potency does the source give for `Cc1ccccn1` here?
Answer: The Potency was “inactive”.

Question: With `C=C1C(CCl)(CCl)C2(Cl)C(Cl)C(Cl)C1(Cl)C2(Cl)Cl` (stereo unspecified) as the compound, how does the Potency read?
Answer: Its Potency is “inactive”.

Question: For `CN(C)C(=O)CCSC(SCCC(=O)O)c1cccc(/C=C/c2ccc3ccc(Cl)cc3n2)c1` (stereo unspecified), which Potency is on record?
Answer: The Potency was 17.8 µM (active).

Question: Which Potency does the source give for `CC[C@@H](C)CCCCC(=O)N[C@H](CCN)C(=O)N[C@@H](C(=O)N[C@H](CCN)C(=O)N[C@@H]1CCNC(=O)C([C@@H](C)O)NC(=O)[C@@H](CCN)NC(=O)[C@@H](CCN)NC(=O)[C@@H](CC(C)C)NC(=O)[C@@H](Cc2ccccc2)NC(=O)[C@@H](CCN)NC1=O)[C@@H](C)O` (stereo partly drawn) (X3-[dDab][d(aThr)][dDab][dDab][dDab][dF][dL][dDab][dDab][ξThr(3R)]; lactam 4-C) here?
Answer: Its Potency is “inactive”.

Question: For `C=C1CC[C@H](O)CC1=C/C=C1\CCC[C@]2(C)[C@@H]([C@H](C)CC[C@@H](O)C(C)(C)O)CC[C@@H]12`, which Potency is on record?
Answer: The Potency was “inactive”.

Question: For `N=C(N)n1cccn1`, which Potency is on record?
Answer: The Potency was “inactive”.

Question: For `O=C(CCCN1CCN2CCCC2C1)c1ccc(F)cc1` (stereo unspecified), which Potency is on record?
Answer: The Potency was “inactive”.

Question: For `COc1ccccc1N1CCN(CCCC(=O)c2ccc(F)cc2)CC1`, which Potency is on record?
Answer: The Potency was “inactive”.

Question: Which Potency does the source give for `Cc1cc(-c2ccc(N=Nc3ccc4c(S(=O)(=O)O)cc(S(=O)(=O)O)c(N)c4c3O)c(C)c2)ccc1N=Nc1ccc2c(S(=O)(=O)O)cc(S(=O)(=O)O)c(N)c2c1O` here?
Answer: The Potency was 17.8 µM (active).

Question: For `COc1ccc2c(c1)OC(C)(C)C(c1ccccc1)C2c1ccc(OCCN2CCCC2)cc1` (stereo unspecified), which Potency is on record?
Answer: The Potency was 35.5 µM (active).

Question: With `CC[C@@H](C(=O)[C@@H](C)[C@@H](O)[C@H](C)[C@@H]1O[C@@H]([C@@H](CC)C(=O)O)CC[C@@H]1C)[C@H]1O[C@]2(C=C[C@@H](O)[C@]3(CC[C@@](C)([C@H]4CC[C@](O)(CC)[C@H](C)O4)O3)O2)[C@H](C)C[C@@H]1C` as the compound, how does the Potency read?
Answer: Its Potency is 7.94 µM (active).

Question: With `CCCCCCCCCCCCCCCCOCCOCCOCCOCCOCCOCCOCCOCCOCCOCCOCCOCCOCCOCCOCCOCCOCCOCCOCCOCCO` as the compound, how does the Potency read?
Answer: Its Potency is 3.16 µM (active).

Question: Which Potency does the source give for `CCN(CC)CCCC(C)Nc1cc(/C=C/c2ccccc2Cl)nc2cc(Cl)ccc12` (stereo unspecified) here?
Answer: Its Potency is “inactive”.

Question: For `O=C(O[C@H]1CN2CCC1CC2)N1CCc2ccccc2[C@@H]1c1ccccc1`, which Potency is on record?
Answer: Its Potency is “inactive”.

Question: For `CCN(CC)CCC(=O)N1c2ccccc2Sc2ccc(C(F)(F)F)cc21`, which Potency is on record?
Answer: The Potency was “inactive”.

Question: With `Cc1cccc(C)c1NC(=O)C1CCCCN1C` (stereo unspecified) as the compound, how does the Potency read?
Answer: The Potency was “inactive”.

Question: For `C=Cc1ccc(S(=O)(=O)O)cc1`, which Potency is on record?
Answer: Its Potency is “inactive”.

Question: Which Potency does the source give for `CCCCCCCCCc1ccc(OCCOCCO)cc1` here?
Answer: Its Potency is 12.6 µM (active).

Question: With `O=C(O)Cc1nn(Cc2ccc(Br)cc2F)c(=O)c2ccccc12` as the compound, how does the Potency read?
Answer: The Potency was “inactive”.

Question: For `CC(=C\c1ccccc1)/C=C1/SC(=S)N(CC(=O)O)C1=O`, which Potency is on record?
Answer: The Potency was “inactive”.

Question: For `OCCN1CCN(CC/C=C2/c3ccccc3Sc3ccc(Cl)cc32)CC1`, which Potency is on record?
Answer: Its Potency is “inactive”.

Question: With `CC[C@@]1([C@@H]2O[C@@H]([C@H]3O[C@@](O)(CO)[C@H](C)C[C@@H]3C)C[C@@H]2C)CC[C@H]([C@]2(C)CC[C@]3(C[C@H](O)[C@@H](C)[C@@H]([C@@H](C)[C@@H](OC)[C@H](C)C(=O)O)O3)O2)O1` (stereo in doubt) as the compound, how does the Potency read?
Answer: The Potency was 14.1 µM (active).
